# In PubChem BioAssay AID623911 (Vanderbilt High Throughput Screening Facility, 2012):
# The campaign covered roughly 2,100 compounds. About 770 (37%) were called active. The list shows a part of the results. Values without a mark were called inactive.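 The calls were made as follows: active = by-eye trace score of 1 for enhancers or -1 for inhibitors, so actives lie on both sides (some results past the limit were not filed as active); inactive = score 0, or 3 fluorescent, or 4 baseline rise.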
# Biological target: G protein-activated inward rectifier potassium channel 2 (Homo sapiens) + G protein-activated inward rectifier potassium channel 1 (Homo sapiens) (UniProt P48051+P48549)
# Test: GIRK1/2 thallium flux modulators, retest, confirmation, cell-based, HEK293 rmGlu8/hGIRK1/2, FluoZin-2 (AID 623911)
# Settings: HEK293 rmGlu8/hGIRK1/2, thallium flux FluoZin-2; actives lie on both sides; glutamate co-added at its EC20 level
# G protein-activated inward rectifier potassium channel 2 (Homo sapiens) + G protein-activated inward rectifier potassium channel 1 (Homo sapiens), sequence (P48051 whole entry, looked up): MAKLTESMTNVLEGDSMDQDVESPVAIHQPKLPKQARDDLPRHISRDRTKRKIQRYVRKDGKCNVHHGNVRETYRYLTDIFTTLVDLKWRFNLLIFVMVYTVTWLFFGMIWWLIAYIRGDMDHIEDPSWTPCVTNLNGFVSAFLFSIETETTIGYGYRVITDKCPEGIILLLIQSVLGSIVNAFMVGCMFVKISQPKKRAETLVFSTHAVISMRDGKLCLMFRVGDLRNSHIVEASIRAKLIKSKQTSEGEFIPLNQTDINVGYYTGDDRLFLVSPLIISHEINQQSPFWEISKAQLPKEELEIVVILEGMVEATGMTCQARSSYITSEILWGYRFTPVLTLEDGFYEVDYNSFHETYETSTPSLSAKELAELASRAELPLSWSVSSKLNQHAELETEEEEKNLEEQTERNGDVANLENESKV
# G protein-activated inward rectifier potassium channel 2 (Homo sapiens) + G protein-activated inward rectifier potassium channel 1 (Homo sapiens), sequence (P48549 whole entry, looked up): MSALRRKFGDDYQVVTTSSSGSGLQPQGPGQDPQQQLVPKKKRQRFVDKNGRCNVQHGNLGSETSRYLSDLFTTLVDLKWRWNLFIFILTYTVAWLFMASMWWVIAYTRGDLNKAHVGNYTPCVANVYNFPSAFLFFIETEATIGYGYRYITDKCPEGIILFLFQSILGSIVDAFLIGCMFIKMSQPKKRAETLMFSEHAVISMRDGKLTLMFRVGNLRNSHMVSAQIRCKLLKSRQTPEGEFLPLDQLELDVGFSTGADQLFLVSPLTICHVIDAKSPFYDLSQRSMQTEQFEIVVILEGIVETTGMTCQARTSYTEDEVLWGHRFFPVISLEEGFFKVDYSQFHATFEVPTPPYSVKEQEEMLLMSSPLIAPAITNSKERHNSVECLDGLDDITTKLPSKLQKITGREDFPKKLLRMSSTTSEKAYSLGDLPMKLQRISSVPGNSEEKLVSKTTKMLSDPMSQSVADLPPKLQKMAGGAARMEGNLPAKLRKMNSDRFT
row,SMILES,manual score
1,CCCN(CCC)CC(O)Cn1cc(/C=C/C(=O)c2cccs2)c2ccccc21 (configuration not stated),3
2,COc1ccccc1N1CCN(Cc2cc(Br)c(O)c3ncccc23)CC1,0.5
3,Cc1ccc(C)c(NC(=S)NNC(=O)c2csc3c2CCC(C)C3)c1 (configuration not stated),1 (active)
4,Cc1cccc(N2C(=O)CS/C2=N\NC(=O)c2ccc(Cl)cc2)c1C,1 (active)
5,COc1cccc(NC(=O)CSc2nc(N)cc(N)n2)c1,0
6,O=c1c2ccccc2nc(SCc2cn3ccsc3n2)n1-c1ccc(F)cc1,0
7,CC1CCN(CC(O)COC2CCC(C(C)(C)C)CC2)CC1 (configuration not stated),-1 (active)
8,Cc1nc(N2CCN(C(=O)COc3ccccc3)CC2)c2c(C)c(C)sc2n1,-0.5
9,CC1=C(C(=O)OCC2CCCO2)C(c2ccc(C)o2)C2=C(CC(c3ccc(F)cc3)CC2=O)N1 (configuration not stated),-1 (active)
10,CCc1nc(SCc2ccc(F)cc2)[nH]c(=O)c1C#N,3
11,O=C(CSc1ccc(-c2ccco2)nn1)c1ccccc1,0
12,COc1ccc(-n2c(=O)[nH]cc(C(=O)Nc3ccc(NC(C)=O)cc3)c2=O)cc1,0
13,CCOC(=O)c1oc2nc(C(C)C)c3c(c2c1N)CC(C)(C)OC3,0
14,C=C(C)CNC(=S)Nc1nc2c(cc1C(=O)OCC)CCCC2,1 (active)
15,O=C(CNC(=S)NC(=O)c1ccco1)c1ccccc1,1 (active)
16,COc1ccc(C(=O)Nc2ccccc2)cc1S(=O)(=O)Nc1cc(C)on1,0
17,COc1ccc(NC(=S)Nc2ccc(OCc3ccccc3)cc2)cc1OC,0
18,CC1CCC/C(=N\NC(=O)COc2ccc(Cl)cc2Cl)C1 (configuration not stated),1 (active)
19,c1ccc2c(NC3CCCC3)nnc(NC3CCCC3)c2c1,-1 (active)
20,COc1cccc(NC(=S)N/N=C2/CCCCc3ccccc32)c1,0.5
21,C/C(=N/NC(=S)Nc1ccccc1)c1ccc2c(c1)OCO2,0
22,CC12CCC(C(=O)N(CSC(=S)N/N=C\c3ccccc3Cl)C1=O)C2(C)C (configuration not stated),0.5

row,SMILES,manual score
1,O=C(CN1CCN(Cc2ccccc2)CC1)Nc1cccc(C(F)(F)F)c1,0
2,Cc1ccc(C(=O)N/N=C(/CC(=O)c2cccs2)C(F)(F)F)cc1,1 (active)
3,CC(C)C(=O)Nc1ccccc1N1CCN(C(=O)c2ccccc2)CC1,-1 (active)
4,CCOc1cc(C)nc(N2CCN(C3CCCCC3)CC2)n1,-1 (active)
5,C/C(=N/NC(=O)c1ccncc1)c1cc2ccc(O)cc2oc1=O,0
6,c1cn(C23CC4CC(CC(C4)C2)C3)cn1,-1 (active)
7,O=C(c1ccc2c(=O)n(C3CCCC3)c(=S)[nH]c2c1)N1CCc2ccccc21,0
8,CCN(CC)c1ccc(C(=O)NC(=S)N2CCN(Cc3ccc4c(c3)OCO4)CC2)cc1,0
9,CCC(Sc1ccc2nnc(-c3ccc(F)cc3)n2n1)C(=O)OC (configuration not stated),0
10,S=c1[nH]c2cc(Cl)ccc2s1,1 (active)
11,O=C(N/N=C/c1ccc(Sc2ccccn2)o1)c1cc2ccccc2cc1O,1 (active)
12,CCOC(=O)c1c(NC(=O)C2C3C=CC(C3)C2C(=O)O)sc2c1CCC(CC)C2 (configuration not stated),0
13,O=C1OCCC1Sc1nc2cc(Cl)ccc2n1Cc1ccccc1 (configuration not stated),0
14,COC(=O)C1=NN(c2ccccc2)C2C(=O)N(c3ccccc3OC)C(=O)C12 (configuration not stated),0
15,COC(=O)c1ccc(CSc2ccc3nnc(-c4ccccc4)n3n2)o1,-1 (active)
16,CCOc1ccc(NC(=O)Cn2nnc(-c3ccccc3F)n2)cc1,0
17,CCc1ccc2nc(NC(=O)c3cc(C)on3)sc2c1,1 (active)
18,Cn1cc(S(=O)(=O)Nc2ccc(F)cc2F)c(=O)n(C)c1=O,0
19,Cc1c(C(=O)NCc2cccnc2)oc2ccc(S(=O)(=O)N3CCC4(CC3)OCCO4)cc12,0
20,Cc1sc2nc(C(C)C)nc(SCC(=O)N3c4ccccc4CC3C)c2c1C (configuration not stated),1 (active)
21,CCN(CC)C(=S)NC(=O)c1ccc(Cl)cc1Cl,1 (active)
22,Cc1ccc(NC(=O)COC(=O)/C=C/c2ccco2)cc1S(=O)(=O)N(C)C,1 (active)

row,SMILES,manual score
1,COc1ccc(C(=O)CC(=O)C(=O)NCCc2cccc(C)c2)cc1,0.5
2,O=C(Nc1ccc(CN2CCOCC2)cc1)c1cc2ccccn2n1,0
3,Clc1ccc(CSc2ncn(-c3ccccc3)n2)cc1,0
4,CC12CC3(C)CC(C)(C1)CC(C(=O)NC(=S)N1CCOCC1)(C2)C3,1 (active)
5,CCOC(=O)C1CCN(C(=O)NC23CC4CC(CC(C4)C2)C3)CC1,0
6,C=CCSc1nc2sc3c(c2c(=O)n1CC)CCc1ccccc1-3,1 (active)
7,O=C(NC(=S)Nc1ccccc1N1CCOCC1)c1ccco1,1 (active)
8,CSc1cccc(NC(=O)CN(c2ccccc2)S(=O)(=O)N(C)C)c1,1 (active)
9,CCCSc1nc(C)nc2c1c(=O)n(C)c(=O)n2C,0
10,CC(C)N(CCn1c(=S)[nH]c2ccccc2c1=O)C(C)C,0
11,Cc1ccc(C(=O)NC2(C(F)(F)F)N=C3SCCN3C2=O)cc1 (configuration not stated),0
12,O=C(O)C1C2C=CC3(CN(C4CCCC4)C(=O)C13)O2 (configuration not stated),0
13,Cc1ccc2cccc(Oc3nnnn3-c3ccccc3)c2n1,-1 (active)
14,Fc1ccc(-c2nnc3ccc(N4CCc5ccccc5C4)nn23)cc1,0
15,CCOC(=O)N1CCN(c2c(F)cc3[nH]c(=S)[nH]c3c2Br)CC1,-1 (active)
16,COCC(C)OC(=O)c1c(N)n(CC(C)C)c2nc3ccccc3nc12 (configuration not stated),0
17,CN(C)c1nc2ccccc2c(N)c1-c1ccccc1,-1 (active)
18,CC(=O)c1cccc(NC(=S)NC(=O)c2cccc(Cl)c2)c1,1 (active)
19,N#Cc1nc(COc2ccccc2)oc1N1CCN(c2cccc(Cl)c2)CC1,0
20,CCOC(=O)N1CCN(C(=O)CN(Cc2ccccc2)S(=O)(=O)c2ccc(OC)c(C)c2)CC1,-1 (active)
21,O=C(CSc1ccccc1)N(c1ccc(Br)cc1)c1nccs1,0
22,CC(C)c1ccc2occ(-c3nn[nH]n3)c(=O)c2c1,0

row,SMILES,manual score
1,CN1C2C=C3C(C#N)=C(N)C(C#N)(C#N)[C@@H](c4ccsc4)[C@@H]3C1CC2 (some centres not stated),-0.5
2,Cc1c(C(=O)NC(=S)Nc2ccccc2N2CCCC2)cccc1[N+](=O)[O-],0
3,Cn1sc(NC(=O)c2cccc(Cl)c2)nc1=O,0
4,CCn1c(SCC(=O)Nc2oc(-c3ccccc3)c(-c3ccccc3)c2C#N)nnc1-c1ccco1,0
5,Cc1ccc(C(=O)NNC(=S)NC(=O)c2ccc(Cl)cc2)cc1,1 (active)
6,COc1ccc(C)cc1S(=O)(=O)Nc1cccc(Cl)c1Cl,0
7,COc1ccc(Nc2nc(N)nc(CSc3nnc(C)s3)n2)cc1,0
8,N#CCCn1nc(-c2ccc(Cl)cc2)cc1Nc1ccccc1NC(=O)C(F)(F)F,1 (active)
9,CC(C)OCCCNC(=O)c1cccc(NC(=O)c2ccccc2)c1,0
10,O=C(Cn1c(=O)[nH]c2ccsc2c1=O)NC1CCCCCC1,0
11,O=c1[nH]c2ccccc2n1CCC1CCCCC1,0
12,CCN(C(=O)c1cc(Cl)ccc1OC)C1CCCCC1,-0.5
13,CCn1c2ccccc2c2cc(/C=N/n3cn[nH]c3=S)ccc21,0
14,CC1CC(C)CN(CCCn2c(=S)[nH]c3ccccc3c2=O)C1 (configuration not stated),-0.5
15,Cc1c(C#N)c2ncn(CC#N)c(=O)c2n1-c1ccccc1,0
16,C/C(=N\NC(=O)c1ccccc1)c1nc2ccccc2n1C,0
17,COc1ccc(/C=N/n2c(-c3cccs3)n[nH]c2=S)cc1,1 (active)
18,O=C(NNS(=O)(=O)c1ccccc1F)c1cccc(S(=O)(=O)N2CCOCC2)c1,0
19,CCCC1COC(Cn2cncn2)(c2ccc(C)cc2)O1 (configuration not stated),0
20,COC(=O)C(CC(C)C)NC(=O)c1ccc([N+](=O)[O-])c(C)c1 (configuration not stated),0
21,COc1ccc(C(=O)Nc2ccc(S(=O)(=O)NCc3ccco3)cc2)cc1OC,0
22,O=S(=O)(c1ccc(-c2nnc(SCc3nnc(-c4ccccc4)o3)o2)cc1)N1CCCC1,0

row,SMILES,manual score
1,CCOC(=O)N/N=C/c1c(C)nn(-c2ccccc2Cl)c1Cl,0
2,c1ccc2c(c1)oc1c(N3CCN(Cc4ccc5c(c4)OCO5)CC3)ncnc12,-1 (active)
3,O=C(Cc1csc(Nc2nc(=S)[nH]c3ccccc23)n1)NCc1ccccc1Cl,0
4,COc1cccc(OCCc2c(C)n[nH]c2C)c1,0
5,Brc1ccccc1C1=Nn2c(nnc2-c2ccccc2)SC1,-1 (active)
6,CCCCOc1cccc(OCCCC)c1C(=O)Nc1cc(C)on1,-1 (active)
7,CC(C)CCOP(=O)(c1ccc(N(C)C)cc1)C(O)c1ccccn1 (configuration not stated),0
8,Cc1ccc(-c2[nH]n3c(=O)c4c(nc3c2C)CCCC4)cc1,0
9,CS(=O)(=O)N(CCc1ccccc1)CC(=O)NCc1ccc2c(c1)OCO2,0
10,Cc1ccc(C)c(Nc2c([N+](=O)[O-])cc(C(=O)N3CC(=O)Nc4ccccc43)cc2[N+](=O)[O-])c1,0
11,O=C(NC(=S)Nc1ccccc1N1CCCC1)c1ccc([N+](=O)[O-])cc1,1 (active)
12,COc1ccc(/C=C2\C(=O)NC(=S)N2C(=O)c2ccc(F)cc2)cc1,0
13,CCOC(=O)Cc1csc(NC(=S)NC(=O)c2ccccc2C)n1,1 (active)
14,O=c1c(O)c(-c2cccs2)oc2ccccc12,3
15,O=c1c2cccnc2[nH]c(=S)n1CCCN1CCN(c2ccc(F)cc2)CC1,0
16,CCNC(=S)NNC(=O)c1cccn(Cc2ccc(Cl)cc2)c1=O,0
17,CCOC(=O)CN1NC2(CCC(C(C)(C)C)CC2)NC1=S (configuration not stated),0
18,CC12CC3CC(C)(C1)CC(C(=O)NC(=S)N1CCCCC1)(C3)C2,1 (active)
19,CC(C)(C)C1CCc2c(C(=O)N/N=C/c3cccs3)csc2C1 (configuration not stated),0
